Rows were chosen to be rich in hits. Some 1.5% of all compounds tested hit in one or more screens of this group.
DUSP3 inh: blocks human VHR1 dual specificity phosphatase; recombinant VHR phosphatase, pNPP absorbance; inhibition, % at 13.3 µM; hit rate 0.52% among 290,000; in the data active = inhibition above about 50%
Target sequence (P51452 whole entry, looked up): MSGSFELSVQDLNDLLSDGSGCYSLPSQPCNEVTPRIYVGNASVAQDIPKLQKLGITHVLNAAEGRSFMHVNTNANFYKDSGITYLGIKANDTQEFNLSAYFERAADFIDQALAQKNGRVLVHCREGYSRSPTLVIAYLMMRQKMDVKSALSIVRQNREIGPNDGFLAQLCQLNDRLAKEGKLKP
CCHFV vOTU inh: blocks the CCHF virus ovarian tumor domain protease; CCHFV vOTU protease, Pep-AMC fluorescence; inhibition, % at 11.5 µM; hit rate 0.55% among 370,000; in the data active = inhibition above about 30%; also: 0% = vehicle wells with enzyme and 100% = no enzyme wells
ugtP null kill: compounds lethal to S. aureus RN4220 ugtP deletion mutant; AID 1259309; hit rate 0.54% among 330,000; OD600 growth, 16 h; growth inhibition, % (test concentration not listed); in the data active = growth inhibition above about 68%;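 also: plate controls were untreated wells for no effect and antibiotic for full effect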
PriA SSB inh: inhibitors of Klebsiella pneumoniae PriA binding to SSB C-terminal tail | hit rate 0.6% among 430,000 | AlphaScreen SSBct-PriA binding, biotinylated peptide | inhibition, % at 33 µM; in the data active = inhibition mostly above about 37%, no sharp cut-off; inactive = mostly below about 20%;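 also: plate controls were negative control peptide for no effect and reference peptide for full effect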
Sa RN4220 lethal: S. aureus RN4220 growth inhibition; OD600, 16 h; inhibition, % (test concentration not listed); hit rate 0.33% among 330,000; AID 1259311; in the data active = inhibition above about 85%;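 also: plate controls were untreated cells for no effect and reference antibiotic for full effect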
The depositor's hits bear a star; ! = repeats disagree.

Cc1cc(=O)c2cccc(C(=O)O)c2[nH]1 was read as PriA SSB inh -16.
Cc1ccccc1C(=O)NC1CCN(Cc2ccccc2)CC1 was read as DUSP3 inh 0, CCHFV vOTU inh 8, ugtP null kill 3, PriA SSB inh 5 and Sa RN4220 lethal 2.
`CC1Cc2ccccc2N1C(=O)c1ccc(N2CCCCC2)c([N+](=O)[O-])c1` (centres undefined) gave DUSP3 inh -8, CCHFV vOTU inh 6, ugtP null kill -9, PriA SSB inh 31 and Sa RN4220 lethal 2.
For COC(=O)c1ccc2c(=O)n3nc(Nc4ccc(C)c(C)c4)sc3nc2c1 the results were PriA SSB inh 7.
CC1CCC(=NNc2ccc(C(F)(F)F)cc2[N+](=O)[O-])CC1 (centres undefined) was read as DUSP3 inh -1, CCHFV vOTU inh -4, ugtP null kill 19, PriA SSB inh 73* and Sa RN4220 lethal 17.
Screening COc1ccc(NC(=O)CSc2nccn2-c2cccc(C(=O)NCc3ccco3)c2)c(OC)c1 returned PriA SSB inh 16.
For COc1cc(CNc2ccc3[nH]c(=O)[nH]c3c2)ccc1OCc1c(F)cccc1Cl the results were DUSP3 inh 53*, CCHFV vOTU inh -2, ugtP null kill 13, PriA SSB inh 16 and Sa RN4220 lethal -1.
O=C(NCC#CCN1CCCC1)NCCc1ccccc1 was read as PriA SSB inh -5.
Screening COc1ccccc1C1C([N+](=O)[O-])=CC([N+](=O)[O-])=CN1C (centres undefined) returned DUSP3 inh 5, CCHFV vOTU inh 5, ugtP null kill 16, PriA SSB inh 7 and Sa RN4220 lethal 31.
NS(=O)(=O)c1ccc(CCNC(=O)C2CCN(S(=O)(=O)N3CCCC3)CC2)cc1 was read as PriA SSB inh -6.
CC(=O)NC1C(Sc2ccccc2)OC(CO)C(O)C1O (centres undefined) was read as PriA SSB inh -1.
Screening Cc1noc(C)c1C(=O)N1CCN(c2ccc(-c3noc(C(C)C)n3)cn2)CC1 returned PriA SSB inh 14.
`Cc1nc(-c2ccccn2)n[nH]1` gave PriA SSB inh 99*!.
`Cc1nn(-c2ccccc2)c2sc(C(=O)Nc3ccccc3F)cc12` gave PriA SSB inh -18.
`O=C(CCSc1ccccc1)N1C2CCC1c1cncnc1C2` (centres undefined) gave PriA SSB inh -11.
For Nc1cccc(CCc2ccncc2)c1 the results were DUSP3 inh 58*, CCHFV vOTU inh 5, ugtP null kill 3, PriA SSB inh 3 and Sa RN4220 lethal 2.
Screening O=C(O)[C@@H]1CCCC[C@@H]1C(=O)N1CCc2ccccc2C1CN1C(=O)c2ccccc2C1=O (some centres undefined) returned DUSP3 inh 3, CCHFV vOTU inh 9, ugtP null kill -2, PriA SSB inh 55* and Sa RN4220 lethal 8.
COc1cc2c(ccc3cc(OC)c(OC)c(O)c32)cc1O was read as DUSP3 inh 53*, CCHFV vOTU inh -1, ugtP null kill -9, PriA SSB inh 4 and Sa RN4220 lethal 2.
O=C(CC1CCCCN1S(=O)(=O)c1ccccc1)Nc1nccs1 (centres undefined) was read as PriA SSB inh 8.
Screening O=C(CSc1nc2sc3c(c2c(=O)n1-c1ccccc1)CCC3)NCCc1ccccc1 returned PriA SSB inh 8.
For COC(=O)C(C)NC(=S)N1CCN(c2c(F)cc3c(=O)c(C(=O)O)cn(C4CC4)c3c2OC)CC1C (centres undefined) the results were DUSP3 inh 17, CCHFV vOTU inh -18, ugtP null kill 100*, PriA SSB inh -7 and Sa RN4220 lethal 100*.
For CCNC(=S)NCc1ccc2[nH]c(C)cc2c1 the results were DUSP3 inh 4, CCHFV vOTU inh -3, ugtP null kill -1, PriA SSB inh 63* and Sa RN4220 lethal 4.
For CCCCNc1nc(CC)c2c(c1C#N)CCCC2 the results were DUSP3 inh 26, CCHFV vOTU inh -2, ugtP null kill 81*, PriA SSB inh -10 and Sa RN4220 lethal 0.
O=C(CSc1nnc(Cc2cccs2)n1-c1ccccc1)Nc1ccc2c(c1)OCCO2 was read as DUSP3 inh -1, CCHFV vOTU inh -2, ugtP null kill -1, PriA SSB inh 10 and Sa RN4220 lethal 15.
`O=C(/C=C/c1ccccc1)NC(=S)NNC(=O)c1cnccn1` gave DUSP3 inh 8, CCHFV vOTU inh -10 and PriA SSB inh 83*.
`COc1cc(N2CCCC2)ccc1[N+](=O)[O-]` gave DUSP3 inh 6, CCHFV vOTU inh 11, ugtP null kill 1, PriA SSB inh 1 and Sa RN4220 lethal 4.
Screening O=C(C1=C(c2ccccc2)C(=O)c2ccccc2C1=O)c1ccccc1 returned DUSP3 inh 40, CCHFV vOTU inh 29, ugtP null kill 96*, PriA SSB inh 11 and Sa RN4220 lethal 97*.
For O=C(Nc1ccccc1F)c1cc(C2CCN(C(=O)Cc3noc4ccccc34)CC2)[nH]n1 the results were PriA SSB inh 62*.
CCOC(=O)c1nnn(CC(=O)N(Cc2ccccc2)c2ccc(Br)cc2)c1C(=O)OCC was read as PriA SSB inh -5.
Screening COc1ccc(Cn2c(C3CCCCC3)nc3c(c(=O)c4ccccc4n3C)c2=O)cc1 returned DUSP3 inh 54*, ugtP null kill 5, PriA SSB inh -5 and Sa RN4220 lethal 5.
CC(=O)c1ccc(Oc2ccc(C(=O)c3ccc(C)c(C)c3)cc2[N+](=O)[O-])cc1 was read as DUSP3 inh 8, CCHFV vOTU inh -5, ugtP null kill 0, PriA SSB inh 4 and Sa RN4220 lethal -6.
CCC1Cc2cc(O)ccc2C2=C1c1ccc(O)cc1CC2CC (centres undefined) was read as ugtP null kill 89 and Sa RN4220 lethal 98*.
Cc1ccc(C2(C)NC(=O)N(CC(=O)Nc3nc(-c4ccccn4)cs3)C2=O)cc1 (centres undefined) was read as CCHFV vOTU inh 8, ugtP null kill -1, PriA SSB inh 85* and Sa RN4220 lethal -1.
`O=[N+]([O-])c1ccc(-c2cn3c(n2)SCC3)cc1` gave CCHFV vOTU inh 7, ugtP null kill 5, PriA SSB inh 5 and Sa RN4220 lethal 3.
For O=S(=O)(c1ccc(Cl)s1)N1CCN(c2ccc(-c3ccccn3)nn2)CC1 the results were PriA SSB inh 55*.
CCCCCCCCN1C(=O)[C@@H](CC(=O)N2CCN(C(=O)C3CC3)CC2)C[C@@]2(C(=O)OC)C1=C[C@H](C(C)C)O[C@@H]2C1CC1 was read as CCHFV vOTU inh 26.
CC(CN1CCCC1CN1C(N)=NCC1Cc1ccccc1)N1CC(Cc2ccccc2)N(CCCC2CCCC2)C1=N (centres undefined) was read as ugtP null kill 100* and Sa RN4220 lethal 101*.
For O=[N+]([O-])c1ccc(N/N=C2\CC3CC=CC23)c([N+](=O)[O-])c1 (centres undefined) the results were DUSP3 inh -10 and CCHFV vOTU inh 7.
Screening O=C(NNC1=C(C(=O)C(F)(F)F)CCC1)c1cccc(Cl)c1 returned DUSP3 inh 4, CCHFV vOTU inh -3, ugtP null kill 99*, PriA SSB inh 14 and Sa RN4220 lethal 100*.
For CCCN(CCC)CCCNC(=O)c1ccc(CS(=O)(=O)c2c(Cl)cccc2Cl)o1 the results were DUSP3 inh 55*, CCHFV vOTU inh -8, ugtP null kill 8, PriA SSB inh -5 and Sa RN4220 lethal -1.

High-throughput results (PubChem BioAssay)
